Source: PubChem BioAssay (National Center for Advancing Translational Sciences (NCATS))
BAZ2B block – BAZ2B (human) inhibition; Q9UIF8; AlphaScreen BAZ2B-H3K14Ac peptide displacement; Potency, µM (highest dose often 114 µM), for the others: top-dose activity change, negative = inhibition, actives largely listed as inhibitors; hit rate 4.4% among 360,000; further: on the % scale 0 is the no-effect control and ±100 the full control effect; nearly all actives have a fitted effect of over 60% in size
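Multi-concentration screen (max 110 uM) measuring displacement of acetylated histone H3 peptide from BAZ2B by AlphaScreen, using 50 nM protein, 50 nM peptide and 10 ug/mL streptavidin donor plus Ni-chelate acceptor beads.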
HP1b binding inh – blocks HP1-beta chromodomain binding to methylated histone tails. P83916. AlphaScreen HP1-beta / biotin-H3K9me3 peptide binding. Potency, µM (highest dose often 114 µM), for the others: top-dose activity change, negative = inhibition, actives largely listed as inhibitors. hit rate 0.56% among 390,000; further: nearly all actives have a fitted effect of over 70% in size
Target sequence (P83916 whole entry, looked up): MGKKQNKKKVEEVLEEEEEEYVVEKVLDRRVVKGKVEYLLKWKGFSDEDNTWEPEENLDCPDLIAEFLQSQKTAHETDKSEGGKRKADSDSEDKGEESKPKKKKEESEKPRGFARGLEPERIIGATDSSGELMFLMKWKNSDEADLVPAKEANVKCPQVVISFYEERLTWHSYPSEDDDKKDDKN
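AlphaScreen: HP1-beta (50 nM) preformed 30 min with biotin-H3(1-18)K9me3 peptide (50 nM) in PBS pH 7.4, 0.01% Tween-20. Compound added for 30 min at RT, then streptavidin donor/nickel chelate acceptor beads (10 ug/mL) for 30 min.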
Sfp PPTase inh – blocks B. subtilis Sfp PPTase activity; Q9F4F7; Biochemical Sfp PPTase activity, qHTS; Potency, µM, without a hit: largest response in the series, negative = inhibition, most hits filed as inhibitors; hit rate 3.5% among 310,000;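 further: the enzyme is Sfp with the accession as filed and its product quenches rhodamine fluorescence; 0% = enzyme reaction without inhibitor and -100% = no enzyme wells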
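Fluorescence-quenching assay with 15 nM Sfp, 5 uM rhodamine-CoA and 12.5 uM BHQ-2-labelled ybbR peptide in pH 7.6 Hepes/MgCl2 buffer. Enzyme was pre-incubated with compound for 15 min at room temperature. Rate was taken from the 30-min fluorescence change (525/598 nm).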
G9a block – G9a (human) methyltransferase inhibition. Q96KQ7. G9a H3K9 monomethylation, AlphaScreen, 2 h. Potency, µM (doses to about 102 µM), without a hit: at the highest dose activity, negative = inhibition, hits mostly inhibitors. hit rate 8.8% among 350,000. AID 504332; further: on the % scale 0 is the no-effect control and ±100 the full control effect; nearly all actives have a fitted effect of over 75% in size
Target sequence (Q96KQ7 913-1193 limits assumed): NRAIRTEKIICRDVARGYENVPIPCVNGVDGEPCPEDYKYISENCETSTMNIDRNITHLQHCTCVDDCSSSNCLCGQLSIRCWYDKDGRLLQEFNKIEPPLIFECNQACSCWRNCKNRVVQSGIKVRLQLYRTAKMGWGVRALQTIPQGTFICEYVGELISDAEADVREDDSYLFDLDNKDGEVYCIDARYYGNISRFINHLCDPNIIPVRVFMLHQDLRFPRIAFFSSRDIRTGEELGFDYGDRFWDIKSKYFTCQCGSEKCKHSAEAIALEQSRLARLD
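Signal arises when biotinylated H3K9 peptide, once monomethylated, bridges streptavidin donor and antibody-captured acceptor beads. Enzyme at 20 nM was preincubated 15 min with test compounds; peptide 500 nM and SAM 20 uM then reacted for 2 h.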
JMJD2A Tudor – JMJD2A Tudor domain (human) inhibition | Potency, µM (series often up to 114 µM), for the others: at the highest dose activity change, negative = inhibition, usual class: inhibitors | AlphaScreen JMJD2A-Tudor / H3K4me3 peptide binding | hit rate 4.4% among 390,000 | AID 504339; further: on the % scale 0 is the no-effect control and ±100 the full control effect; nearly all actives have a fitted effect of over 50% in size
L3MBTL1 block – blocks human L3MBTL1; Q9Y468; AlphaScreen L3MBTL1–H3K9me1 peptide binding; Potency, µM (top dose mostly 57.1 µM), for inactives: at the top dose activity, negative = inhibition, hits mostly inhibitors; hit rate 0.66% among 230,000; AID 485360; further: on the % scale 0 is the no-effect control and ±100 the full control effect; nearly all actives have a fitted effect of over 60% in size
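L3MBTL1 (50 nM) pre-complexed 30 min with biotinylated H3(1-15)K9me1 peptide (75 nM), then compounds added for 30 min at room temperature; AlphaScreen streptavidin donor/nickel chelate acceptor beads (10 ug/mL final) read after 30 min dark incubation.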
* hit, by the source's call; ? = inconclusive; nt = not tested or not shown; ! = not active in a repeat; [ ] = remark or other dose. Compounds with a hit are over-represented: about 12% of the library has one in this group of screens. The call rests on the fitted dose curve; in most records, active means well fitted curve in the direction sought with a large enough effect; inconclusive means small, poorly fitted or top-dose-only effect, or another doubt; inactive means no such curve, though single readings can be large; an effect the other way counts as inactive or inconclusive. Potency means the concentration at half of the fitted maximal effect.

SMILES	BAZ2B block	HP1b binding inh	Sfp PPTase inh	G9a block	JMJD2A Tudor	L3MBTL1 block
C=CCN	nt	nt	8%	15%[59 µM]	nt	nt
NC(=NCCC[C@H](N)C(=O)O)N[N+](=O)[O-]	nt	nt	7%	14%[59 µM]	nt	nt
COc1ccc(OC)c(CCNCc2c(C(=O)O)c(C)n(Cc3ccc(F)cc3Cl)c2C)c1	50µM*	16%	nt	-27%[59 µM]	?	nt
CC1CCCC(C)N1C(=O)CSc1nnc(NC(=O)c2cccs2)s1 (stereo unspecified)	-6%	38%	8%	50µM*	-5%[57.1 µM]	5%
Cc1ccccc1Nc1c(-c2ccc(Br)cc2O)nc2sccn12	22µM*	2%	nt	?	?	nt
CCOc1ccc(NC(=O)CSc2oc(-c3ccccc3)nc2S(=O)(=O)c2ccc(Cl)cc2)cc1	-3%	47%	nt	-32%[59 µM]	-8%	nt
Cc1c(OC(=O)N(C)C)ccc2c1O/C(=C\c1ccco1)C2=O	56µM*	10%	79µM*	32µM*	-17%	nt
CC(=O)N1CC[N+](C)(C)CC1	nt	nt	0%	-3%[59 µM]	nt	nt
O=C1c2cccc3cc([N+](=O)[O-])cc(c23)C(=O)N1c1ccccc1O	?	23%	-5%	16%[12.7 µM]	-9%[11.4 µM]	-2%
O=c1cc(-c2ccc(O)c(O)c2)oc2cc(O)cc(O)c12	79µM*	-15%	?	10µM*	45µM*	nt
COc1ccc(Cc2nccc3cc(OC)c(OC)cc23)cc1OC	?	-4%	-9%	5.6µM*!	-19%	-18%
CN(C)C(CSC(N)=O)CSC(N)=O	nt	nt	-28%	nt	nt	nt
C=CCn1c(O)c(C(CC)=Nc2ccccc2NC(C)=O)c(=O)[nH]c1=O	-11%	59%	13%	1.4µM*	-22%	9%[11.4 µM]
CCCCC(=O)N/N=C/c1c(O)n(-c2cccc3ccccc23)c(=O)[nH]c1=O	79µM*	44%	13%	20%	79µM*	-20%
CCCCCCCCCCCCCC(=O)OC1C(C)[C@@]2(O)C(C=C(CO)C[C@]3(O)C(=O)C(C)=C[C@H]23)[C@@H]2C(C)(C)[C@]12OC(C)=O (stereo partly specified)	nt	nt	2%	-31%[2.33 µM]	nt	nt
COP(=S)(OC)SCn1nnc2ccccc2c1=O	nt	-7%	22µM*	nt	-10%	nt
CCN(CC)P(=S)(c1c(C)nc2ccccn12)c1c(C)nc2ccccn12	-4%	-25%	50µM*	14µM*	-12%	1%
CCC1/C=C/C=CCC(C)C(O)[C@@](C)(O)C(=O)C(C)C(O)C(C)C(=O)C(C)C(O)C(C)C=CC(=O)O[C@H]2C(C)C(CC1)O[C@]1(CCC(C)C(CC(C)O)O1)C2C (stereo partly specified)	nt	nt	-4%	nt	nt	nt
COC(=O)C1=C(c2ccc(OCc3ccccc3)cc2)C[C@@H]2CC[C@H]1N2C(=O)NCc1ccc(N(C)C)cc1	8.9µM*	42%	nt	9%[2.33 µM]	?	-7%
CC(=O)C(O)C(c1ccccc1)c1c(O)c2ccccc2oc1=O (stereo unspecified)	nt	nt	9%	nt	nt	nt
NC(N)=NCCCCCCCCCCN=C(N)N	nt	nt	?	-1%[59 µM]	nt	nt
CC1CC2CCC(O2)C(C)C(=O)OC(C)CC2CCC(O2)C(C)C(=O)OC(C)CC2CCC(O2)C(C)C(=O)OC(C)CC2CCC(O2)C(C)C(=O)O1 (stereo unspecified)	nt	nt	8%	nt	nt	nt
Cc1cc(C)c(N)cc1C	-8%	52%	nt	-1%[0.501 µM]	-23%	-8%
C[C@]12CC[C@H]3[C@@H](CCC4=CC(=O)CC[C@@]43C)[C@@H]1CC[C@@H]2C(=O)CO	-17%	36%	79µM*	?	-18%	-6%
O=c1[nH]c(O)c(N=Nc2cc([N+](=O)[O-])ccc2O)c(=O)[nH]1	50µM*	?	5%	45µM*	89µM*	-19%
SMILES	BAZ2B block	HP1b binding inh	Sfp PPTase inh	G9a block	JMJD2A Tudor	L3MBTL1 block
CC(C)C(O)(C(=O)OC[C@@H]1CC[N+]2([O-])CCCC12)C(C)O (stereo partly specified)	nt	nt	11%	nt	nt	nt
COc1ccc(-c2nc(CSCC(=O)N3CCC4(CC3)OCCO4)c(C)o2)cc1OC	?	26%	-7%	nt	-2%	-2%
CC(C)CC(CN)CC(=O)O (stereo unspecified)	nt	nt	20%	-2%[2.33 µM]	nt	nt
CCc1ccc(N2C(=O)NC(=O)/C(=C\c3cccn3CCOc3ccc(C(C)C)cc3)C2=O)cc1	-18%	19%	5%	7.1µM*	?	-4%
Cc1ccc(S(=O)(=O)CC(=O)c2cc(C)c(OC(=O)N(C)C)c(C)c2)cc1	-13%	47%	11%	-5%	-10%	-17%
O=[N+]([O-])c1cc(-c2ccc([As](=O)(O)O)cc2)ccc1[As](=O)(O)O	?	nt	-2%	50µM*	nt	22µM*
COc1ccc(C(C)=O)cc1CN1CC=C(c2ccccc2)CC1	50µM*	79µM*	-13%	13µM*	45µM*	nt
C[C@H](NC(=O)[C@@H](N)Cc1ccc(O)cc1)C(=O)NCC(=O)N(C)[C@@H](Cc1ccccc1)C(=O)NCCO	nt	nt	5%	35%[59 µM]	nt	nt
CC(C)C[C@H]1C(=O)N2CCC[C@@H]2[C@@]2(O)O[C@](NC(=O)[C@@H]3C=C4c5cccc6[nH]cc(c56)C[C@@H]4N(C)C3)(C(C)C)C(=O)N12	nt	nt	-17%	?	nt	nt
Cc1nn(Cc2ccccc2)c(C)c1C=C1C(=O)NC(=S)NC1=O	-7%	-26%	-97%	8.9µM*	89µM*	6%
C=C(C)C1CCC(C)=CC1c1c(O)cc(O)cc1CCCCC (stereo unspecified)	nt	nt	-1%	?	nt	nt
CN1C(=O)C(=Cc2ccc(N3CCOCC3)o2)C(=O)N(C)C1=O	-27%	16%	?	?	0%	-10%
COC(=O)C1C2c3ccccc3C(c3ccccc32)C1C(=O)OC (stereo unspecified)	-7%	29%	1%	-1%	2%	nt
Cc1cccc(N2C(=O)NC(=O)/C(=C/c3ccc([N+](=O)[O-])o3)C2=O)c1	22µM*	?	13µM*	?	20µM*	6.3µM*
Cc1ccc2[nH]c(=S)n(-c3cccnc3)c(=O)c2c1	1%	20%	-3%	45µM*	?	nt
CC(=O)CC1CCCCN1 (stereo unspecified)	nt	nt	13%	nt	nt	nt
CCc1ccc(-n2nc(C)c3c(C(=O)NCCc4ccc(OC)c(OC)c4)cc(C)nc32)cc1	19%[57.1 µM]	47%	nt	5%[59 µM]	6%	nt
